Results filed as inconclusive are left out. Calls of active or inactive are those of the source. Unless noted, calls follow the shape of the dose curve; as a rule, active = well fitted curve in the direction sought with a large enough effect in the repeat runs; inconclusive = weak or mixed curves; inactive = no such curve, though single readings can be large; an effect the other way counts as inactive or inconclusive.
What was measured:
[1] = molecular target: Thyrotropin receptor (Homo sapiens) (UniProt P16473); test: qHTS assay to identify small molecule antagonists of the thyroid stimulating hormone receptor (TSHR) signaling pathway (AID 1259385; calls by dose curve; also: nearly all actives have a fitted effect of over 20% in size)
Chain of Thyrotropin receptor (Homo sapiens) (P16473 whole entry, looked up): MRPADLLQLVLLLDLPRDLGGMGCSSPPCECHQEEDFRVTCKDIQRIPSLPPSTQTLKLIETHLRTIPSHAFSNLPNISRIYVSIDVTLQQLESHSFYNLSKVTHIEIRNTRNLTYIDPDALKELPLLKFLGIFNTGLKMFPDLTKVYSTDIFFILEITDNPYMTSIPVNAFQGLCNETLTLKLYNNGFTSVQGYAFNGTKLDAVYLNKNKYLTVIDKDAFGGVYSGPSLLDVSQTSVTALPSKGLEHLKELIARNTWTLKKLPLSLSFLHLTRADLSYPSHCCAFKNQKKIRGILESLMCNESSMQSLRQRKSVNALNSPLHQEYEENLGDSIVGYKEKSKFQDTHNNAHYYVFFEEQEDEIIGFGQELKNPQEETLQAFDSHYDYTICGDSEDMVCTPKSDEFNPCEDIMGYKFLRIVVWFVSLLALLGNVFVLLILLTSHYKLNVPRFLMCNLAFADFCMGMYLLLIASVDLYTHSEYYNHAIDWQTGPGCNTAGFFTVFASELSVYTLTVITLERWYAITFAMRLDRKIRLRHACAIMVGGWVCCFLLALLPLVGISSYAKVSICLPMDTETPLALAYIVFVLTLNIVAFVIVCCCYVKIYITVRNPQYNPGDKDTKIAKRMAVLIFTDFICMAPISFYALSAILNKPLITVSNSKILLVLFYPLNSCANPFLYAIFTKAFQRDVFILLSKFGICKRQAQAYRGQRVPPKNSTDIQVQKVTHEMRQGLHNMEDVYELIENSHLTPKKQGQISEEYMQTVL
How it was run: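 TSHR-HEK293 cells were plated and held 18 h at 37C/5% CO2, then given compound plus Ro20-1724 and stimulated with TSH at 1.5 ng/mL final. After 30 min at room temperature, cAMP was detected with cAMP-d2/anti-cAMP-cryptate (1 h) by fluorescence.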

[2] = qHTS assay to identify small molecule agonists of the estrogen receptor alpha (ER-alpha) signaling pathway in the presence of an antagonist - cell viability counter screen (AID 1259386);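 also: series mostly up to about 92 µM; cells exposed to compounds for 22 h at 37 °C before the viability read; nearly all actives have a fitted effect of over 30% in size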
How it was run: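 Viability counter screen using VM7Luc4E2 (full-length ER-alpha, four ERE-luciferase). The cells were treated with compounds alongside ICI-182,780 10.0nM for 22hr, and live-cell protease fluorescence was quantified with CellTiter-Fluor.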

[3] = molecular target: Progesterone receptor (Homo sapiens) (UniProt P06401); test: qHTS assay to identify small molecule agonists of the progesterone receptor (PR) signaling pathway (AID 1346784; calls by dose curve; also: nearly all actives have a fitted effect of over 30% in size)
Chain of Progesterone receptor (Homo sapiens) (P06401 whole entry, looked up): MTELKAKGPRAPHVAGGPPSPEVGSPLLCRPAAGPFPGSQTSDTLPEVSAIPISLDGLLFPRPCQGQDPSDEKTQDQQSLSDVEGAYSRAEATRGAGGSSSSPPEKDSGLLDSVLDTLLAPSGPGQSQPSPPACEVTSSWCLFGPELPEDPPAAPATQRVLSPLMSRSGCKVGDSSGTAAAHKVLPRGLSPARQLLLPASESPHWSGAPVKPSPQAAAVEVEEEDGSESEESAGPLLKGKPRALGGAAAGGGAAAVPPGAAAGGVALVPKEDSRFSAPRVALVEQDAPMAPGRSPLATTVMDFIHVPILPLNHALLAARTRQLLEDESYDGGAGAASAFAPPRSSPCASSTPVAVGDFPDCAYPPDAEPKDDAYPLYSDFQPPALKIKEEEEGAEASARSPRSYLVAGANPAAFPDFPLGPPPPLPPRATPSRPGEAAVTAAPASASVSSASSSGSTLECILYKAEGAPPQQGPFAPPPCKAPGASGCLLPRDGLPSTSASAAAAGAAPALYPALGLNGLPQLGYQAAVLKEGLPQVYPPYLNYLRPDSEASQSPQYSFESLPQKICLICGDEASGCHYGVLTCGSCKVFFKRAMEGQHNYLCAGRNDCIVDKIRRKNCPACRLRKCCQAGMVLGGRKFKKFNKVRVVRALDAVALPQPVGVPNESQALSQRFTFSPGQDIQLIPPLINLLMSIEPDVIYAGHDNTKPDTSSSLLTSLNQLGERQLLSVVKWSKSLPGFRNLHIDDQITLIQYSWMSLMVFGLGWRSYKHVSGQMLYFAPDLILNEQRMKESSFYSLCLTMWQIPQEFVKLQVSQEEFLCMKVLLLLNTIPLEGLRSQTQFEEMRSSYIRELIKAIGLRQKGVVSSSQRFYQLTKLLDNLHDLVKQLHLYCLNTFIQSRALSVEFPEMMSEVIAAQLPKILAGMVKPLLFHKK
How it was run: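 Fluorescence from LiveBLAzer B/G FRET substrate cleavage (2 hr, RT) reported PR activation in PR-UAS-bla HEK 293T cells treated 16 hr at 37C/5% CO2 with compounds; medium contained 2% charcoal-stripped FBS.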

[4] = molecular target: Progesterone receptor (Homo sapiens) (UniProt P06401); test: qHTS assay to identify small molecule antagonists of the progesterone receptor (PR) signaling pathway (AID 1346795; active = well fitted inhibition curve with a large enough effect in the signal ratio in the repeat runs, not every such curve was filed as active; the % refers to the signal ratio)
How it was run: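 Fluorescence intensity measured 2 hr after adding beta-lactamase FRET substrate to PR-UAS-bla HEK293T cells that had been co-treated 16 hr with compound and 1 nM R5020 (final concentration) in 2% charcoal-stripped FBS.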

[5] = qHTS assay to identify small molecule antagonists of the progesterone receptor (PR) signaling pathway - cell viability counter screen (AID 1346798); also: series mostly up to about 92 µM; nearly all actives have a fitted effect of over 50% in size
How it was run: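 CellTiter-Glo luminescence; PR-UAS-bla HEK293T, 3,000 cells/well; compound + R5020, 16 hr, 37C/5% CO2; 30 min RT before read.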

[6] = qHTS assay to identify small molecule agonists of the progesterone receptor (PR) signaling pathway - cell viability counter screen (AID 1346799; calls by dose curve; also: nearly all actives have a fitted effect of over 45% in size)
How it was run: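 In parallel with the beta-lactamase readout, cytotoxicity toward PR-UAS-bla HEK293T cells was measured by CellTiter-Glo luminescence following 16 hr compound incubation in 2% charcoal-stripped FBS medium.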

[7] = qHTS assay to identify small molecule antagonists of the TGF-beta/Smad signaling pathway - cell viability counter screen (AID 1346824); also: nearly all actives have a fitted effect of over 50% in size
How it was run: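 SBE-bla HEK 293T cells were plated overnight at 37 C, then given compounds in DMSO plus TGF-beta1 (added as 0.25 ng/mL solution) for 5 hr. After the bla read, CellTiter-Glo was added to the same wells and luminescence read after 30 min at room temperature.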

[8] = qHTS assay to identify small molecule agonists of the TGF-beta/Smad signaling pathway (AID 1346859; active = well fitted activation curve with a large enough effect in the signal ratio in the repeat runs, not every such curve was filed as active; the % refers to the signal ratio; also: series mostly up to about 77 µM)
How it was run: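 After overnight seeding, SBE-bla HEK 293T cells are dosed with compounds in DMSO and kept 5 hr at 37 C, 5% CO2. LiveBLAzer-type FRET substrate is then applied for 2 hr at room temperature.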

[9] = Human pregnane X receptor (PXR) small molecule agonists, qHTS cell viability counter screen (AID 1346977); also: nearly all actives have a fitted effect of over 50% in size
How it was run: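 Viability counter screen: CellTiter-Fluor signal in PXR-Luc HepG2 cells, 24hr compound exposure, 37C, 5% CO2.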

[10] = Caspase-3/7 induction in HepG2 cells by small molecules, qHTS assay (AID 1346978); also: nearly all actives have a fitted effect of over 15% in size
How it was run: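 Wild-type HepG2 cells (2,000/well) were settled 5 h at 37 C, 5% CO2, then exposed to compounds in DMSO for 17 h. Caspase-3/7 activity was read by luminescence 30 min after adding Caspase-Glo 3/7 reagent at room temperature.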

[11] = Caspase-3/7 induction in CHO-K1 cells by small molecules, qHTS assay (AID 1346980); also: nearly all actives have a fitted effect of over 15% in size
How it was run: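 Wild-type cells were seeded at 1,500 per well and settled 5 hr at 37 C, 5% CO2, then exposed to DMSO-dissolved compounds for 17 hr. Caspase-Glo 3/7 reagent was added, and luminescence was read after 30min at room temperature.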

[12] = Caspase-3/7 induction in HepG2 cells by small molecules, qHTS cell viability counter screen (AID 1346981); also: series mostly up to about 92 µM; nearly all actives have a fitted effect of over 30% in size
How it was run: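 Viability determined by CellTiter-Fluor fluorescence in HepG2 wells also used for the luminescent Caspase-Glo 3/7 read. Compounds were present for 16 hr at 37 C, 5% CO2 before reagent addition.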

[13] = molecular target: Nuclear receptor subfamily 1 group I member 2 (Homo sapiens) (UniProt O75469); test: Human pregnane X receptor (PXR) small molecule agonists, qHTS assay (AID 1346982); also: nearly all actives have a fitted effect of over 35% in size
Chain of Nuclear receptor subfamily 1 group I member 2 (Homo sapiens) (O75469 whole entry, looked up): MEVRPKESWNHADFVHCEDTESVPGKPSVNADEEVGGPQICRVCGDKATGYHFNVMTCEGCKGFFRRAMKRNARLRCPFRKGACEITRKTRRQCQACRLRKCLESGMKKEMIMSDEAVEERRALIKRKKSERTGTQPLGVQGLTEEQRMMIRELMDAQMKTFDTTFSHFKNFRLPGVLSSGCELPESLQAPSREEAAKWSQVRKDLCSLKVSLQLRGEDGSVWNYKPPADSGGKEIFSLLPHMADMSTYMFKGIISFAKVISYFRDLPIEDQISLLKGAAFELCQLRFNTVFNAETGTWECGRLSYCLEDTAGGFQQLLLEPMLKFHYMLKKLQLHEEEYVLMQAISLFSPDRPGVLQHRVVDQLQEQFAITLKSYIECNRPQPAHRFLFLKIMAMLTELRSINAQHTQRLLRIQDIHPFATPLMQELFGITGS
How it was run: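 Compound-induced hPXR transactivation of a CYP3A4 luciferase reporter was scored in HepG2 PXR-Luc cells over 24 hr at 37 C, 5% CO2, by luminescence.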

[14] = molecular target: Cytochrome P450 2D6 (Homo sapiens) (UniProt P10635); test: Cytochrome P450 Family 2 Subfamily D Member 6 (CYP2D6) small molecule antagonists: luciferase reporter qHTS assay (AID 1671196); also: series mostly up to about 120 µM; nearly all actives have a fitted effect of over 50% in size
Chain of Cytochrome P450 2D6 (Homo sapiens) (P10635 whole entry, looked up): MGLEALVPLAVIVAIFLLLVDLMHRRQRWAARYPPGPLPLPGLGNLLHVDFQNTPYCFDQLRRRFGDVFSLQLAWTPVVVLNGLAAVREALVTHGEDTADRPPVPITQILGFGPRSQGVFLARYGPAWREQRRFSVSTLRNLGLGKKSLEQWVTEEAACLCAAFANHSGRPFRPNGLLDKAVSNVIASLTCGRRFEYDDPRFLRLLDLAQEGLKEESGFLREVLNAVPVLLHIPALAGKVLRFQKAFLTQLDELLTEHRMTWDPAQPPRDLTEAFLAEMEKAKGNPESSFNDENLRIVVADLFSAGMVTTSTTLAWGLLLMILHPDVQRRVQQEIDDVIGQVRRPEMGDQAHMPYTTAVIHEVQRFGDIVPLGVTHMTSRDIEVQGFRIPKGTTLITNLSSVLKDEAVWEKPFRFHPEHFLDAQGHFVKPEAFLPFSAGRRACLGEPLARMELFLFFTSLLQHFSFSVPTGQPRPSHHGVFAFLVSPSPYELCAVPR
How it was run: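 Each well received CYP2D6 with its proluciferin substrate and chemical, sat 10 min, then got NADPH regeneration solution for 1 h at room temperature. Luminescence in RLU served as the activity measure.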

[15] = qHTS assay to identify small molecule agonists of the TGF-beta/Smad signaling pathway - cell viability counter screen (AID 1346829); also: top concentration of the series differs between compounds; nearly all actives have a fitted effect of over 45% in size
How it was run: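 Here the cytotoxicity of library compounds is measured in SBE-bla HEK 293T cells treated for 5 hr, using CellTiter-Glo added to wells already read for the beta-lactamase reporter.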

[16] = molecular target: Thyrotropin-releasing hormone receptor (Homo sapiens) (UniProt P34981); test: qHTS assay to identify small molecule antagonists of the thyrotropin-releasing hormone receptor (TRHR) signaling pathway (AID 1346877; active = well fitted inhibition curve with a large enough effect in the repeat runs, not every such curve was filed as active; also: series mostly up to about 51 µM)
Chain of Thyrotropin-releasing hormone receptor (Homo sapiens) (P34981 whole entry, looked up): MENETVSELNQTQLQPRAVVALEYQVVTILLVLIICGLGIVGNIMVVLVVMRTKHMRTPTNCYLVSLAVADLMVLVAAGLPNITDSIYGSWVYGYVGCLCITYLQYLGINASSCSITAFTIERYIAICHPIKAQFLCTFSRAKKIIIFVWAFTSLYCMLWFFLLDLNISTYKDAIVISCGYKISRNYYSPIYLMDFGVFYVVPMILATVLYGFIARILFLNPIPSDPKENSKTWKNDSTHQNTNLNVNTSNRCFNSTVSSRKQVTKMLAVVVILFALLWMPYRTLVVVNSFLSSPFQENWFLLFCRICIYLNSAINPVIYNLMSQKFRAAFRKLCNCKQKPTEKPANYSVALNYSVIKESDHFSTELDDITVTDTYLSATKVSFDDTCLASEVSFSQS
How it was run: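 Following an 18 h incubation at 37 °C and a 2 h calcium dye load, TRHR-HEK293 cells were exposed to compound (5 min, room temperature) and challenged with TRH, 1 nM final.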

[17] = molecular target: Thyrotropin-releasing hormone receptor (Homo sapiens) (UniProt P34981); test: qHTS assay to identify small molecule agonists of the thyrotropin-releasing hormone receptor (TRHR) signaling pathway (AID 1346891; calls by dose curve;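 also: HEK293 cells expressing TRHR with calcium dye readout; series mostly up to about 58 µM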)
How it was run: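 Compounds were tested as agonists at 15 concentrations, in triplicate, on TRHR-Hek293 cells; calcium-sensitive dye fluorescence was recorded for 3 min following addition.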

[18] = Caspase-3/7 induction in CHO-K1 cells by small molecules, qHTS cell viability counter screen (AID 1346979); also: nearly all actives have a fitted effect of over 35% in size
How it was run: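 Viability readout by fluorescence (CellTiter-Fluor) on wild-type CHO-K1 cells exposed for 16hr at 37C and 5% CO2 to compounds delivered in DMSO; reagent incubated 1hr before reading.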

[19] = molecular target: Nuclear receptor subfamily 1 group I member 2 (Rattus norvegicus) (UniProt Q9R1A7); test: Rat pregnane X receptor (rPXR) activation by small molecules, qHTS assay (AID 1346983); settings: rPXR luciferase reporter cells, One-Glo luminescence, 24 h; max activation: active compounds read high; also: nearly all actives have a fitted effect of over 20% in size
Chain of Nuclear receptor subfamily 1 group I member 2 (Rattus norvegicus) (Q9R1A7 whole entry, looked up): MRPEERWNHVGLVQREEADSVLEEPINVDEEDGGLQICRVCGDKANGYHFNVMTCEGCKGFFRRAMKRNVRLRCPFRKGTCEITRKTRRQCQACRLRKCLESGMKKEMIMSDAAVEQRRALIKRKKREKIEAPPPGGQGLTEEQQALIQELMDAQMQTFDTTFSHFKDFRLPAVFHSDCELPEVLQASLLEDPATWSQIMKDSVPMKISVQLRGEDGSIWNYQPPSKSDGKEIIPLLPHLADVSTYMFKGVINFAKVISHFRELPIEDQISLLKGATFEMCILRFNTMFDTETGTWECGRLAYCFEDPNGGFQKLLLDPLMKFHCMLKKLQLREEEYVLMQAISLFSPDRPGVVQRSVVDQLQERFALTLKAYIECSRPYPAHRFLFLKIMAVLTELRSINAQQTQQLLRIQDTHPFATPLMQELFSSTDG
How it was run: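 Cell-based rPXR luciferase reporter assay, 2,000 cells per well, rested 5hr at 37 C before compound addition in DMSO, then 24 hr at 37 C. One-Glo reagent was added and luminescence read after 30 min at room temperature.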

[20] = molecular target: Nuclear receptor subfamily 1 group I member 2 (Homo sapiens) (UniProt O75469); test: CYP3A4 induction through human pregnane X receptor (PXR) by small molecules, qHTS assay (AID 1346984); also: nearly all actives have a fitted effect of over 40% in size
How it was run: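 Readings come from a luciferase reporter: DPX-2 cells, which are HepG2 cotransfected with PXR and a CYP3A4-promoter construct, were exposed to test compounds for 24 h at 37C before One-Glo detection.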
% is scaled to controls: 0 for no effect and ±100 for the full control effect.

CC(=O)NCCO
inactive: Potency [1] | Potency [2] | Potency [3] | Potency [4] | Potency [5] | Potency [6] | outcome [7] | Potency [8] | Potency [9] | Potency [10] | outcome [11] | Potency [12] | Potency [13] | Potency [14]

CCCCCCCCCCCCCCCCCC(=O)OCC(CC)CCCC (centres undefined)
inactive: Potency [1] | Potency [2] | Potency [3] | Potency [4] | Potency [5] | Potency [6] | outcome [7] | Potency [15] | Potency [8] | Potency [9] | Potency [10] | outcome [11] | Potency [12] | Potency [13] | Potency [14]

CCCCCCCC(=O)OCCCCCC
inactive: Potency [1] | Potency [2] | Potency [3] | Potency [4] | Potency [5] | Potency [6] | outcome [7] | Potency [8] | outcome [16] | outcome [17] | Potency [9] | Potency [10] | outcome [11] | Potency [12] | Potency [13] | Potency [14]

O=P(O)(O)Oc1ccccc1
inactive: Potency [1] | Potency [2] | Potency [3] | Potency [4] | Potency [5] | Potency [6] | outcome [7] | Potency [8] | outcome [16] | outcome [17] | Potency [9] | Potency [10] | Potency [12] | Potency [13]

CC(=O)OC(C)C[N+](C)(C)C (centres undefined)
inactive: Potency [1] | Potency [2] | Potency [3] | Potency [4] | Potency [5] | Potency [6] | outcome [7] | Potency [15] | Potency [8] | Potency [9] | Potency [10] | Potency [18] | outcome [11] | Potency [12] | Potency [13] | max activation [19] -2.41% | Potency [20] | Potency [14]

CC(C)(O)CCc1ccccc1
inactive: Potency [1] | Potency [2] | Potency [3] | Potency [4] | Potency [5] | Potency [6] | outcome [7] | Potency [15] | Potency [8] | Potency [9] | Potency [10] | Potency [18] | outcome [11] | Potency [12] | Potency [13] | Potency [14]

COC(=O)CC(C(C)=O)C(=O)OC (centres undefined)
inactive: Potency [1] | Potency [2] | Potency [3] | Potency [4] | Potency [5] | Potency [6] | outcome [7] | Potency [8] | outcome [16] | outcome [17] | Potency [9] | Potency [10] | outcome [11] | Potency [12] | Potency [13] | Potency [14]

C=CC(=O)NC(C)C
inactive: Potency [1] | Potency [2] | Potency [3] | Potency [4] | Potency [5] | Potency [6] | outcome [7] | Potency [15] | Potency [8] | Potency [9] | Potency [10] | Potency [18] | Potency [12] | Potency [13] | Potency [14]
